# Screening results: PubChem BioAssay, National Center for Advancing Translational Sciences (NCATS)
# An excerpt weighted towards active compounds, which were near 2.4% of everything screened.
# D2 PAM-1 = HTS Assay for Positive Allosteric Modulators of the Human D2 Dopamine Receptor: Primary Screen for Potentiators; D(2) dopamine receptor (Homo sapiens), P14416; HEK293 T-REx D2, calcium flux, EC20 dopamine potentiation; potentiation, % at 10 µM; actives 0.34% (n = 340,000); AID 485347, 2010;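 active = potentiation over 3 SD above the plate norm, cut at about 30% in these data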; also: 0% is about no effect
# Target sequence (P14416 whole entry, looked up): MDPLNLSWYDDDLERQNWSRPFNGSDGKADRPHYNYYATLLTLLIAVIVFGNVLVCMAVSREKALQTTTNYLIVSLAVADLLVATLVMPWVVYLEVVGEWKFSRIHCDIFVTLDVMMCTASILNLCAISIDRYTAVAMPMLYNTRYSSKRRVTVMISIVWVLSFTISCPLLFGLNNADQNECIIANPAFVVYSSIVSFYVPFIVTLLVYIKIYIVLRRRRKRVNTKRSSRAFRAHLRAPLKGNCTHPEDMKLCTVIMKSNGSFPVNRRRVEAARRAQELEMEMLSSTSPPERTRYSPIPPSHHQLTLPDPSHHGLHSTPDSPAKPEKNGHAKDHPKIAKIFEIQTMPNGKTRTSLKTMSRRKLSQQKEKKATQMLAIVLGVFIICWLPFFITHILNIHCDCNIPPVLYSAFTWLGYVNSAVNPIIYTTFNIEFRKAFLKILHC
#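 Calcium flux readout, no-wash dye, 1 read/s. Inducible HEK293 Trex D2 line, overnight 30 C. Compound alone 180 s (agonist flags), then EC20 dopamine, another 180 s to score potentiation.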
# D2 antagonist = HTS Assay for Allosteric Antagonists of the Human D2 Dopamine Receptor: Primary Screen for Antagonists. D(2) dopamine receptor (Homo sapiens), P14416. HEK293 TREx D2 cells, calcium flux, dopamine EC80. inhibition, % at 10 µM. actives 2% (n = 340,000). AID 485344, 2010; in the data active = inhibition above about 30%; inactive = below that, where a call was filed; also: 0% is about no effect
#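 Compounds are added to dye-loaded, induced HEK293 T-REx cells coupled to calcium release via D2; after a 3 min kinetic read an EC80 dopamine stimulus is given and fluorescence is recorded for 3 more min.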
# D2 ag-1 = Beta-Arrestin HTS for Positive Allosteric Modulators of the Human D2 Dopamine Receptor: Agonists; AID 624465, 2012; DiscoveRx PathHunter D2 beta-arrestin, luminescence, 90 min; 100% = 57 uM dopamine signal; activation, % (concentration not given with the values); actives 0.084% (n = 360,000); in the data active = activation above about 40%; inconclusive = between about 15% and that limit
#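 Agonist mode: compounds alone added to overnight-plated D2 PathHunter cells for 90 min at 37 C, with 57 uM final dopamine (EC100) defining full response. Beta-arrestin recruitment detected by chemiluminescent reagent, read after 1 h at ambient temperature.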
# D2 ag-2 = HTS Assay for Allosteric Agonists of the Human D2 Dopamine Receptor: Primary Screen for Agonists. D(2) dopamine receptor (Homo sapiens), P14416. HEK293 T-REx D2 cells, calcium flux agonist mode. activation, % at 2 µM. actives 0.53% (n = 340,000). AID 485358, 2010;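 active = activation over 3 SD above normal in the single-dose calcium agonist read, cut at about 30% in these data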; also: 0% is about no effect
#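 In this primary screen, compounds producing a positive calcium signal within 180 s of addition to tetracycline-induced, force-coupled HEK293 Trex D2 cells are flagged; cells are dye-loaded with a no-wash calcium kit beforehand.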
# D2 PAM-2 = Beta-Arrestin HTS for Positive Allosteric Modulators of the Human D2 Dopamine Receptor: Potentiators; D(2) dopamine receptor (Homo sapiens), P14416; actives 0.23% (n = 360,000); potentiation, % (no concentration beside the values); DiscoveRx D2 beta-arrestin cells, luminescence, 90 min; 100% = 57 uM dopamine signal; AID 624464, 2012; in the data active = potentiation above about 50%; inconclusive = mostly about 30% to 49%
#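 D2 cells co-treated with compound plus 50 nM dopamine (EC20) for 90 min at 37 deg C to detect potentiation. Beta-arrestin recruitment was read as enzyme-fragment luminescence after 1 h at ambient temperature. Full response was set by 57 uM dopamine.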
# * = called active by the depositor; ? = inconclusive; . = no result shown.
SMILES,D2 PAM-1,D2 antagonist,D2 ag-1,D2 ag-2,D2 PAM-2
COc1ccc(OCC(=O)NCc2ccc3c(c2)CCN3C(=O)c2cccc(C)c2)cc1,-9,.,.,-1,.
CC1CCCCN1Cc1c(C#N)c2ccccc2n1C (stereo unspecified),-37,40*,-8,1,-40
COC(=O)NC(=S)Nc1ccc(Oc2ccc(Cl)cc2)c(Cl)c1,-10,2,-2,1,-6
CCN(Cc1nc2ccccc2c(=O)[nH]1)C(=O)c1cccc(S(=O)(=O)N2CCc3ccccc32)c1,0,47*,1,0,-1
COc1ccc(CNC(=O)c2cc3ccccn3n2)cc1OC,9,.,.,-1,.
Cc1nc(-c2ccc(Cl)cc2)sc1C1(C)CC(c2cccc(F)c2)=NO1 (stereo unspecified),-1,30*,-3,0,-5
CCOc1ccc(NC(=O)N(C(C)C)C2CCN(C(C)=O)CC2)cc1,11,.,.,0,.
COc1cc2oc3cc(C#Cc4ccc(N)cc4)ccc3c(=O)c2cc1OC,.,.,-1,.,-3
FC(F)(F)c1nnc2ccc(NCc3cccnc3)nn12,2,-10,0,-2,-1
CCN1CCc2c(C#N)c(N3CCCCC3)nc(NCc3ccccc3)c2C1,-22,11,-2,0,-28
CC(C)NC(=O)c1ccc(NC(=O)CC2SC(N3CCCC3)=NC2=O)cc1 (stereo unspecified),-3,-5,4,1,0
Cc1ccc(-c2nc3sc(CCNC(=O)c4ccc(F)c(F)c4)c(C)n3n2)cc1,-3,.,.,0,.
CCCCOC(=O)c1ccc(NC(C)=O)cc1,1,10,0,-1,-7
CC(C)N(Cc1ccccc1)C(=O)C1CCCN(c2ncnc3c2nc2n3CCCCC2)C1 (stereo unspecified),-9,38*,0,-1,-9
Cc1cc(/C=C2\NC(=S)N(C)C2=O)ccc1N1CCCC1,-2,42*,5,69*,-5
COCc1cc(=O)n2[nH]c(SCc3ccccc3)nc2n1,2,5,-4,-1,-20
COCCN(Cc1ccc(C)cc1)C(=O)[C@H]1O[C@@H](n2ccc(N)nc2=O)[C@H](O)[C@@H]1O,.,.,-3,.,-2
Cc1cccc(C(=O)Nc2ccccc2SCc2cc(=O)c3cccc(C)c3[nH]2)c1,.,.,.,0,.
COc1ccccc1N1CCN(Cc2c[nH]c3ccccc23)CC1,-17,48*,-1,0,-20
Cc1ccc(C(=O)O)cc1NC(=O)c1cccs1,5,44*,1,0,10
CCOC(=O)[C@H]1[C@H]2COc3ccc(Cl)cc3[C@@H]2N2C(=O)CN(Cc3ccco3)C(=O)[C@@]12C,14,-16,1,0,1
COc1cc(C(=O)NCCc2ccc(S(=O)(=O)N3CCCC3)cc2)cc(OC)c1OC,-29,58*,-19,0,-7
Cc1cccc(COc2ccc(/C=C3/C(=O)N(C)C(=S)N3C)cc2)c1,-2,31*,1,-1,-1
CN1C(=CC=C2C=C(I)C(=O)C(I)=C2)C(C)(C)c2ccccc21,-4,15,-2,7,-1
CCC(C)(C)NC(=O)C(c1cccnc1)N(C(=O)c1csnn1)c1ccccc1 (stereo unspecified),40*,5,-19,0,-31
SMILES,D2 PAM-1,D2 antagonist,D2 ag-1,D2 ag-2,D2 PAM-2
Cn1c(=O)[nH]c(=O)c2c1nc(N1CCCCCC1)n2CCN1CCCCCC1,-14,40*,-1,1,-38
COc1ccccc1N/C(N)=N/c1nc(C)cc(C)n1,-13,0,-4,1,-16
CS(=O)(=O)N1CCC(C(=O)N2CCN(c3cccc(Cl)c3)CC2)CC1,.,7,3,0,-4
COc1ccccc1N1CCN(S(=O)(=O)/C=C/c2ccccc2)CC1,-1,54*,-2,1,14
CCc1cccc(C)c1NC(=O)Cn1c(=O)cc(C(F)(F)F)c2c(C)nn(C)c21,10,.,.,1,.
COc1ccc(CCN2C(=O)CC(N3CCN(C/C=C/c4ccccc4)CC3)C2=O)cc1OC (stereo unspecified),-5,-4,-3,0,-20
Cc1nc2scc(C)n2c(=O)c1S(=O)(=O)NCC1CCN(Cc2ccc(F)cc2)CC1,-8,34*,-4,1,-28
CC1CCCN(C(=O)COC(=O)CNC(=O)c2sc3ccccc3c2Cl)C1 (stereo unspecified),-7,4,-5,0,-4
CCCC12CN3CC(C)(CN(C1)C3c1ccc(OCc3ccccc3)cc1)C2=O (stereo unspecified),7,.,.,1,.
CC1=C(C(=O)Nc2ccc(C)cc2C)C(c2ccccc2[N+](=O)[O-])n2ncc(C(=O)Nc3ccccc3)c2N1 (stereo unspecified),5,.,.,0,.
Cc1c(C(=O)Nc2cccc(F)c2)oc2c1-c1nn(Cc3c(F)cccc3Cl)cc1CC2,8,.,.,0,.
COCCn1c(SCC(=O)Nc2cc(C)on2)nc2cc(Cl)ccc2c1=O,72*,1,1,0,-12
COc1ccc(OC)c(N2C(=O)CC(Cc3cc(C)cc(C)c3)C2=O)c1 (stereo unspecified),30*,10,-1,0,10
c1csc(C2=Nn3c(nnc3-c3ccncc3)SC2)c1,32*,21,-2,1,20
O=c1[nH]c2ccc(S(=O)(=O)Nc3ccc(Br)cc3)cc2[nH]1,-27,-8,-1,1,3
CC1CCN(CCOc2cc(Cl)ccc2Cl)CC1,-30,72*,1,4,-19
CC(=O)Nc1ccc(S(=O)(=O)N2CCN(Cc3ccccn3)CC2)cc1,1,23,-1,4,-10
Cc1occc1C(=O)N/N=C/c1ccccc1[N+](=O)[O-],7,35*,-2,0,-2
Cc1occc1C(=O)Nc1c(F)cc(F)cc1Br,-12,34*,3,0,-9
Cc1c(C(=O)O)sc2ncnc(N3CCCCC3C)c12 (stereo unspecified),33*,-1,0,0,-14
O=C(N/N=C/C=C/c1ccccc1[N+](=O)[O-])c1cccs1,-22,39*,1,-1,-18
O=C(c1cccc(F)c1)N1CCC(c2c[nH]c3ccccc23)(c2c[nH]c3ccccc23)CC1,6,.,.,0,.
COc1ccc(C(=O)CCN2CCCCCC2)cc1,-8,-7,-2,3,-14
CCc1nc(-c2ccc(C)c(S(=O)(=O)N3CCN(c4ccc(C(C)=O)cc4)CC3)c2)no1,-13,.,.,-1,.
N/C(=N\OC(=O)c1ccco1)c1ccc(Br)cc1,-7,-8,10,3,52*
COc1ccccc1CNS(=O)(=O)c1c(C(=O)N2CCCC2)c(C)n(C)c1C,-7,-25,-1,1,-23
O=C(Nc1ncccn1)c1cc([N+](=O)[O-])cc([N+](=O)[O-])c1,-3,-8,5,1,54*
O=C(O)c1ccc(-c2ccc(/C=N/Nc3ccc([N+](=O)[O-])cc3)o2)cc1,-4,8,-6,54*,-5
CO/N=C(/CS(=O)(=O)Cc1ccccc1Cl)c1ccc(Cl)cc1Cl,-7,43*,-5,2,-16
